RXFP1 antag – qHTS Assay for Antagonists of the Relaxin Receptor RXFP1; HEK293-RXFP1, relaxin-stimulated cAMP HTRF, 30 min; active compounds read low; Relaxin receptor 1 (Homo sapiens), Q9HBX9; activity change, negative = inhibition, % at 57.5 µM; 0.59% of 350,000 active;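 active = activity change of -60% or lower, but not beyond a set lower limit; inconclusive = change between -60% and -40%, or beyond the set limit; inactive = change above -40%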; also: % is scaled to controls: 0 for no effect and ±100 for the full control effect
Target sequence (Q9HBX9 whole entry, looked up): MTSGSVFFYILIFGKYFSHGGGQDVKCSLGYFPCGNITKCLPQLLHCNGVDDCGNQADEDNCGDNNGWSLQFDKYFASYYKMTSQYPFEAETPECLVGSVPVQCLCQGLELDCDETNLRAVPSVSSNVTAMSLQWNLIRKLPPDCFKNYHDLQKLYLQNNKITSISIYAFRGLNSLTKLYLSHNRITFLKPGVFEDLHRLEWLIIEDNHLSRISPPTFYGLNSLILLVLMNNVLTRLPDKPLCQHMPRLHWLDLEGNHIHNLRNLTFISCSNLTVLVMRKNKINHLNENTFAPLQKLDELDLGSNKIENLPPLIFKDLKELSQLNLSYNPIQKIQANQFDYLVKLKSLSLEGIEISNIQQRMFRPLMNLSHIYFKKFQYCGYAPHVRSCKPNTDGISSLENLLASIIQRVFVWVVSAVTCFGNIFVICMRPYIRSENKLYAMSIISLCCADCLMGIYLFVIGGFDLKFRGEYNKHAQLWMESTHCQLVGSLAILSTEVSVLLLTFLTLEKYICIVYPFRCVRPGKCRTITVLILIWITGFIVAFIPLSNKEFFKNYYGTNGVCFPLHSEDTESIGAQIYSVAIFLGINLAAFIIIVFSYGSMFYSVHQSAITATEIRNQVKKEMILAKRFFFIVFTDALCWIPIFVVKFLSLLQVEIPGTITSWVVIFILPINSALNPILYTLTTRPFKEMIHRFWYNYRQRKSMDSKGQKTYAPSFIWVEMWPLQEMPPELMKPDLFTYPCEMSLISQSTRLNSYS
gsp antag – qHTS for Antagonists of gsp, the Etiologic Mutation Responsible for Fibrous Dysplasia/McCune-Albright Syndrome: qHTS; 0.4% of 340,000 active; Potency, µM (titrated, usually from 76.9 µM), inactives show top-dose activity change, negative = inhibition, usual class: inhibitors; gsp-mutant cells, cAMP HTRF, 30 min; calls by dose curve; cell line not stated here;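 also: intracellular cAMP measured with PDE inhibitor Ro 20-1724 present during compound exposure; potency is read from the fitted curve at half-maximal effect; % is scaled to controls: 0 for no effect and ±100 for the full control effect; nearly all actives have a fitted effect of over 65% in size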
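Cells in G418 medium, seeded 16-24 h, 37C; buffer exchange to DPBS + 1 mM CaCl2, 0.5 mM MgCl2, 0.05% BSA; cpds in DMSO + […] (300 uM stock), 30 min 37C; HTRF cAMP detection.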
gsp ag – qHTS for Agonist of gsp, the Etiologic Mutation Responsible for Fibrous Dysplasia/McCune-Albright Syndrome: qHTS; AID 624287, 2012; Potency, µM (top dose mostly 76.9 µM), without a hit: top-dose activation (cAMP increase), most hits filed as activators; 0.13% of 340,000 active; gsp mutant cells, cAMP HTRF, 30 min; active = well fitted activation curve with a large enough effect; inconclusive = small, poorly fitted or top-dose-only effect, or another doubt; inactive = no such curve, though single readings can be large or run the other way; cell line not stated here;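 also: phosphodiesterase inhibitor Ro 20-1724 added with compounds to block cAMP breakdown; potency is read from the fitted curve at half-maximal effect; nearly all actives have a fitted effect of over 60% in size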
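Cells in DMEM/10% FBS with G418 were pretreated with compounds in DMSO plus […] (300 uM stock) for 30 min at 37C. cAMP was measured by HTRF (cAMP-d2 plus anti-cAMP antibody-K) after 30 min at room temperature.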
RXFP1 ag – qHTS Assay for Agonists of the Relaxin Receptor RXFP1; Relaxin receptor 1 (Homo sapiens), Q9HBX9; HEK293T-RXFP1 cAMP TR-FRET, 30 min; response scale: percent of porcine relaxin response, buffer zero; 0.3% of 370,000 active; Potency, µM (titrated, usually from 57.5 µM), without a hit: top-dose activation, usual class: activators; AID 2676, 2010; active = well fitted activation curve with a large enough effect; inconclusive = small, poorly fitted or top-dose-only effect; also: potency is read from the fitted curve at half-maximal effect; % is scaled to controls: 0 for no effect and ±100 for the full control effect; nearly all actives have a fitted effect of over 60% in size
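HEK293 cells stably expressing RXFP1, treated 30 min at 37C with compounds plus PDE4 inhibitor Ro 20174; cAMP measured by HTRF TR-FRET. Normalized to buffer and 29 nM porcine relaxin; EC50 by Hill fit.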
FBPA coupling cs – qHTS Assay for Inhibitors of Fructose-1,6-bisphosphate Aldolase from Giardia Lamblia: Coupling assay counterscreen; coupling enzyme system counterscreen, AmpLite Red fluorescence; activity change, negative = inhibition, % at 58.2 µM, hits read low; 0.67% of 290,000 active; AID 2472, 2010; in the data active = activity change below about -30%; also: % is scaled to controls: 0 for no effect and ±100 for the full control effect
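Final compound at 57.5 uM, incubated 10 min at RT with coupling enzyme reagent (glyceraldehyde-3-phosphate), then 20 min with substrate and AmpLite Red detection. Fluorescence read at 525/598 nm; tests interference with the coupling assay, not aldolase inhibition.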
Giardia kill – Small Molecules that selectively kill Giardia lamblia: qHTS; AID 540267, 2011; activity change, % at 7.66 µM, hits read low; 0.15% of 340,000 active; Giardia lamblia trophozoite viability; in the data active = activity change below about -80%; inconclusive = between about -30% and that limit;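 also: parasites exposed to compound for two days anaerobically before the ATP read; % is scaled to controls: 0 for no effect and ±100 for the full control effect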
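ATP-content bioluminescence gauges trophozoite survival. Cells (100/well) receive compound and incubate anaerobically for 48 hrs at 37 deg C; detection reagent follows for 15-30 min at room temperature.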
Active calls of the source: *; ? = inconclusive; nt = not tested or not shown; ! = not confirmed by another sample; [ ] = dose if it differs, or a comment. In the library only some 1.6% were active in any assay of this set; here they are far more common.

SMILES | RXFP1 antag | gsp antag | gsp ag | RXFP1 ag | FBPA coupling cs | Giardia kill
CC(=O)[C@]1(O)Cc2c(O)c3c(c(O)c2[C@@H](O[C@H]2C[C@H](N)[C@H](O)[C@H](C)O2)C1)C(=O)c1ccccc1C3=O | -11.1 | -12.0% | nt | nt | nt | -11.5
CCC1(C)Cc2c(sc3c2c2ncnn2c2nnc(SCC(=O)NCc4ccco4)n32)CO1 (stereo not given) | 9.7 | -0.9%[15.4 µM] | 2.82µM* | ? | 1.5 | 3.1
C/C=C1\[C@H]2C=C(C)C[C@]1(N)c1ccc(=O)[nH]c1C2 | -11.2 | nt | nt | nt | nt | nt
CC(=O)c1ccc(N2CCN(C(=O)c3n[nH]c4ccccc34)CC2)cc1 | -7.3 | 11.2µM* | -7.7%[15.4 µM] | 2.5% | 14.5 | -11.9
COC(=O)NC(c1ccco1)[C@]1(C(C)=O)CCCC1=O (stereo not given in full) | nt | nt | nt | nt | -0.3 | nt
CC(C)NC1=C(Cl)C(=O)c2ccccc2C1=O | 12.5 | -8.6% | 3.6% | 0.1% | -42.4* | -14.6
COc1ccc(C2=NCCn3nc4cc(OC)ccc4c32)cc1 | nt | -11.8% | nt | -0.3% | nt | -6.5
O=C(O)CN(CC(=O)O)c1ccccc1OCCOc1ccccc1N(CC(=O)O)CC(=O)O | nt | nt | nt | nt | 1.8 | nt
O=C1Nc2ccccc2C12OCC(COc1ccc(Cl)cc1)O2 (stereo not given) | -11.3 | -24.6% | 8.3% | 0.5% | -0.3 | -0.3
Cc1[nH][nH]c(=O)c1C(c1ccc(F)cc1)c1c(C)[nH][nH]c1=O | -4.8 | 4.8% | -10.8% | -2.4% | -3.5 | 43.4
COc1cccc2c1C(=O)c1c(O)c3c(c(O)c1C2=O)C[C@@](O)(C(C)=O)C[C@@H]3O[C@H]1C[C@H](N)[C@H](O)[C@H](C)O1 | -7.5 | -25.8% | nt | 1.3% | -51.8*! | 8.6
CCC(=O)NC[C@H](Cc1ccc(OCCc2nc(-c3ccccc3)oc2C)cc1)N/C(C)=C\C(=O)c1ccc(C(F)(F)F)cc1 | nt | nt | nt | nt | -10.3 | nt
CC[C@H](C)C(=O)O[C@H]1C[C@@H](C)C=C2C=C[C@H](C)[C@H](CC[C@@H]3C[C@@H](O)CC(=O)O3)[C@H]21 | -26.3 | 3.0% | nt | 2.1% | -46.6* | -3.4
CCOC(=O)c1c(C)oc2c1c(C=NCc1ccccn1)c(O)c1ccccc12 | nt | -10.9% | 8.9% | 4.4% | -53.0* | -6.7
CC(=O)C(Sc1nccc(-c2cccs2)n1)C(C)=O | -17.5 | -8.7% | 0.9%[15.4 µM] | 6.1% | -50.9* | 17.1
Nc1c(C(=O)NCCN2CCOCC2)c2nc3ccccc3nc2n1-c1ccc2c(c1)OCO2 | 12.4 | -16.9% | -26.4% | 0.0% | -6.4 | 22.6
CN(C)c1ccc(/C=C/c2nc3ccccc3c(=O)[nH]2)cc1 | -1.1 | -1.9% | ? | 6.2% | 3.9 | -91.9*
Fc1ccccc1-c1n[nH]c(=S)n1/N=C/c1c[nH]c2ccccc12 | -109.2* | -8.5% | -8.2%[15.4 µM] | 0.5% | 0.8 | -2.7
COCCNC(=O)C(OC(=O)c1nsc(Cl)c1Cl)C(C)C (stereo not given) | 8.8 | 7.1% | ? | 17.8µM* | 0.4 | -0.5
CCC(=O)N1CCc2cc(CNC(=O)c3ccc(OC)cc3)ccc21 | 10.5 | nt | nt | 1.5% | nt | nt
FC(F)Oc1ccc(NC(=S)NCc2ccccc2)cc1 | -7.0 | 0.3% | 1.3% | 2.6% | -0.3 | 4.1
Cc1cccc(NC(=O)CSCc2nc3c(nnn3Cc3ccc(F)cc3)c(=O)[nH]2)c1C | -7.7 | -82.0% | 23.6%[15.4 µM] | -2.5% | 2.6 | -8.9
O=C1SCCN1N=Cc1ccc([N+](=O)[O-])o1 | 17.7 | 2.2% | -27.8% | nt | nt | -84.8*
COc1ccc(C(=O)Nc2ccc3[nH]ccc3c2)cc1OC | 0.4 | 0.8% | 12.5%[15.4 µM] | nt | nt | -16.4
O=C(O)c1cccc(Cn2c(Cl)c(/C=N/NC(=O)c3ccccc3Cl)sc2=O)c1 | nt | -10.2% | -4.7% | 0.0% | 10.7 | 3.9
O=c1[nH]c(=S)[nH]cc1Oc1ccc(Cl)cc1Cl | 10.2 | 11.1% | 6.31µM* | ? | 3.3 | -22.6
